# Screening data deposited in PubChem BioAssay by Broad Institute.
# This is one part of a sample in which hits are shown more often than they occur.
# DUX4 inh = blocks DUX4-driven transcriptional activation; 293T-iDUX4 ZSCAN4-Gaussia luciferase reporter, 24 h; active compounds read low; activity change, negative = inhibition, % (concentration not given with the values); hit rate 0.8% among 37,000;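 active means mean inhibition of at least 10% in the main channel, exceeding the control channel by a set limit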;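 further: 0% = median of neutral control wells and -100% = median of positive control wells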
# An asterisk follows results filed as active; ! = a repeat was not active.
SMILES,DUX4 inh
COCC#Cc1cnc2c(c1)C(=O)N([C@H](C)CO)C[C@@H](C)[C@H](CN(C)C(=O)Nc1ccccc1OC)O2,0.2
N#C[C@H]1[C@@H](c2ccccc2-c2ccccc2)[C@@H](CO)N1c1ncc(-c2ccccc2)s1,0.2
O=C(NC1CCCC1)N1CC(=O)N2[C@H](CO)[C@H](c3ccc(-c4cccnc4)cc3)[C@@H]2C1,19.8
Cc1ccccc1-c1ccc([C@@H]2[C@H](CO)N3C(=O)CN(C(=O)c4cccnc4)C[C@@H]23)cc1,4.5
C[C@@H]1CCCCO[C@H](CN(C)C(=O)Cc2ccccc2)[C@@H](C)CN([C@@H](C)CO)C(=O)c2cc(N(C)C)ccc2O1,4.1
Cc1ccccc1-c1ccc(C2[C@H]3CNC[C@@H]2N3Cc2ccccn2)cc1 (some centres undefined),17.9
COc1ccccc1CN1[C@H](CO)[C@@H]2c3ccccc3N(C(=O)c3ccncc3)C[C@@H]21,-4.6
C[C@@H]1CN([C@H](C)CO)C(=O)c2c(c3ccccc3n2C)-c2ccccc2CO[C@H]1CN(C)Cc1cccc2c1OCCCO2,-31.8*
O=S(=O)(c1ccccc1)N1CCCCN2[C@H](C1)[C@H](c1ccc(C#CC3CCCC3)cc1)[C@@H]2CO,-26.4*
COc1ccc(NC(=O)Nc2ccc3c(c2)[C@H]2C[C@@H](CC(=O)N[C@@H](C)c4ccccc4)O[C@H](CO)[C@H]2O3)cc1,0.9
CO[C@H]1CN(C)C(=O)c2cc(NC(=O)C3CCCCC3)ccc2OC[C@H](C)N(Cc2cccnc2)C[C@@H]1C,0.2
C[C@@H]1CN([C@@H](C)CO)C(=O)c2c(c3ccccc3n2C)-c2ccccc2CO[C@H]1CN(C)Cc1ccc(-c2ccccc2)cc1,-2.3
C[C@H]1CN([C@@H](C)CO)C(=O)c2c(c3ccccc3n2C)-c2ccccc2CO[C@@H]1CN(C)Cc1cccc(O)c1,-44.6*
O=C(C[C@@H]1CC[C@H]2[C@@H](COC[C@H](O)CN2S(=O)(=O)c2cccc(F)c2)O1)NCc1ccncn1,3.1
COc1ccc(NC(=O)N2C[C@@H]3N[C@H](C2)C3c2ccc(-c3cncnc3)cc2)cc1 (some centres undefined),9.3
OC[C@@H]1[C@H](c2ccc(-c3cccc(F)c3)cc2)[C@@H]2CN(CCC(F)(F)F)CCCCN12,-5.6
CCC(=O)N1CC2(C1)CN(S(C)(=O)=O)[C@@H](CO)c1[nH]c3cc(OC)ccc3c12,24.1
CO[C@H]1CN(C)C(=O)c2ccc(NS(C)(=O)=O)cc2OC[C@H](C)N(CC2CC2)C[C@@H]1C,3.9
Cc1ccc(-c2ccccc2[C@H]2[C@@H](C#N)N(C(=O)NC3CCCC3)[C@H]2CO)cc1,-7.8
C[C@H](NC(=O)C[C@H]1C[C@H]2c3cc(NC(=O)CN(C)C)ccc3O[C@H]2[C@H](CO)O1)c1ccccc1,2.4
Fc1ccccc1-c1ccc(C2[C@@H]3CN(Cc4ccccc4)C[C@H]2N3)cc1 (some centres undefined),-24.5*!
C[C@@H]1CN([C@H](C)CO)C(=O)c2ccccc2-c2ccccc2CO[C@@H]1CN(C)Cc1ccc(C(=O)O)cc1,3.1
CN(C)CC#Cc1ccc([C@@H]2[C@@H](CO)N3C(=O)CN(C(=O)Cc4ccccc4)C[C@H]23)cc1,16.5
C/C=C/c1ccc(C2[C@@H]3CN(C(=O)Cc4ccccc4)C[C@H]2N3)cc1 (some centres undefined),7.9
COc1ccc([C@H]2CC=CC[C@@H](C)Oc3ccccc3C(=O)N(C)[C@H](C)C(=O)N2)c(OC)c1 (mixture of isomers),1.0
SMILES,DUX4 inh
COc1ccc(NC(=O)Nc2ccc3c(c2)[C@H]2C[C@@H](CC(=O)NCCc4ccccc4)O[C@@H](CO)[C@H]2O3)cc1,-1.1
COCC(=O)N1[C@H](CO)[C@H]2c3ccccc3N(C(=O)c3ccccc3)C[C@H]21,0.8
COc1ccc(S(=O)(=O)N2[C@@H]3CNC[C@H]2C3c2ccc(-c3ccccc3F)cc2)cc1 (some centres undefined),4.0
C[C@@H]1CN([C@@H](C)CO)C(=O)c2c(c3ccccc3n2C)-c2ccccc2CO[C@@H]1CN(C)Cc1ccc(-c2ccccc2)cc1,12.7
COc1ccccc1CNC(=O)C[C@H]1C[C@H]2c3cc(NC(=O)CN(C)C)ccc3O[C@H]2[C@@H](CO)O1,-1.9
C[C@@H]1CN([C@@H](C)CO)C(=O)c2ccccc2-c2ccccc2CO[C@H]1CN(C)Cc1cccc(C(=O)O)c1,2.3
C[C@H]1CN([C@@H](C)CO)C(=O)c2c(c3ccccc3n2C)-c2ccccc2CO[C@@H]1CN(C)Cc1ccc(C(F)(F)F)cc1,-48.5*
CCCNC(=O)N1C[C@@H]2N[C@H](C1)C2c1ccc(-c2cccc(F)c2)cc1 (some centres undefined),-43.4*!
Cc1ccccc1-c1ccc(C2[C@@H]3CN(Cc4cccnc4)C[C@H]2N3)cc1 (some centres undefined),-24.3*
O=S(=O)(c1ccccc1)N1CCCCN2[C@H](CO)[C@H](c3ccc(C#CC4CCCC4)cc3)[C@@H]2C1,22.9
COCC(=O)N1[C@H](CO)[C@H](c2ccc(-c3cccc(OC)c3)cc2)C12CN(C(C)=O)C2,11.7
COc1ccc(C#Cc2ccc3c(c2)[C@@H]2[C@@H](CCN2C(=O)c2ccccc2F)[C@@H](CO)N3)cc1,11.0
N#C[C@H]1N[C@H](CO)[C@@H]1c1ccc(-c2ccccc2F)cc1,5.0
O=C(Nc1cccc(F)c1)N1CCCCN2[C@H](C1)[C@@H](c1ccc(-c3ccncc3)cc1)[C@@H]2CO,6.6
CC(=O)N1[C@@H]2c3cccc(=O)n3C[C@H]1[C@H](CO)[C@H]2C(=O)NC1CCCC1,6.3
CCCNC(=O)N1CCC2(CC1)CN(Cc1ccccn1)[C@@H](CO)c1c2c2ccc(OC)cc2n1C,2.7
COc1ccc([C@H]2CC=CC[C@@H](C)Oc3ccccc3C(=O)N(C)[C@H](C(C)C)C(=O)N2)c(OC)c1 (mixture of isomers),-9.0
C[C@H]1CN([C@@H](C)CO)C(=O)c2c(c3ccccc3n2C)-c2ccccc2CO[C@@H]1CN(C)Cc1ccc(Cl)c(Cl)c1,-49.0*
Cc1ccccc1-c1ccc(C2[C@H]3CNC[C@@H]2N3C(=O)Nc2ccc(C(F)(F)F)cc2)cc1 (some centres undefined),16.6
COCCNC(=O)[C@H]1[C@H](CO)[C@H]2Cn3c(ccc(-c4ccccc4F)c3=O)[C@H]2N1C(=O)C1CCCC1,6.3
COc1cccc(CN2CCCCN3[C@H](CO)[C@H](c4ccc(-c5cccc(C#N)c5)cc4)[C@@H]3C2)c1,-3.2
O=S(=O)(c1ccccc1F)N1CCCCN2[C@@H](CO)[C@@H](c3ccc(-c4cncnc4)cc3)[C@@H]2C1,16.7
C/C=C/c1ccc(C2[C@@H]3CN(C(=O)Cc4ccncc4)C[C@H]2N3)cc1 (some centres undefined),7.0
CC=Cc1ccc2n(c1=O)C[C@@H]1[C@@H](CO)[C@H](C(=O)NC3CCCC3)N(Cc3cccnc3)[C@H]21 (mixture of isomers),0.9
C[C@@H]1CN([C@H](C)CO)C(=O)c2cc(NC(=O)Nc3ccc(C(F)(F)F)cc3)ccc2O[C@@H](C)CCCCO[C@@H]1CN(C)S(=O)(=O)c1cn(C)cn1,1.5
O=C(C[C@@H]1C[C@H]2c3cc(NC(=O)Nc4ccc(C(F)(F)F)cc4)ccc3O[C@H]2[C@H](CO)O1)NCc1ccc2c(c1)OCO2,-46.6*
O=C(C[C@@H]1CC[C@@H]2NC[C@H](O)COC[C@H]2O1)NCCN1CCCCC1,2.3
O=C(c1ccccc1F)N1CC[C@@H]2[C@H](CO)Nc3ccc(C#Cc4ccc(F)cc4)cc3[C@@H]21,-33.2*
O=C(c1ccncc1)N1C[C@@H]2N[C@H](C1)C2c1ccc(/C=C/c2ccccc2)cc1 (some centres undefined),1.8
